Shown are actives, neighbours in structure and some others; about 21% of the full set was active somewhere.
CHX counter – counter-screen hit for Shiga toxin inhibitors, cycloheximide; cell reporter, cycloheximide protein synthesis inhibition counterscreen; max response, %; 300,000 tested, 12% active; AID 2314; in the data active = max response mostly above about 13%, no sharp cut-off; inactive = mostly below about 14%; also: read at 38.3 µM for the half of the compounds with a filed dose; 0% is about no effect
Pf growth 96h – P. falciparum growth inhibition at 96 hours. P. falciparum luciferase reporter growth, 96 h. 320,000 tested, 6.9% active. AID 504834. Potency, µM (top dose mostly 28.7 µM), inactives show top-dose activity change, negative = inhibition, hits mostly inhibitors; also: potency is read from the fitted curve at half-maximal effect; % is scaled to controls: 0 for no effect and ±100 for the full control effect
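Luminescence readout: decreased luciferase signal marks inhibited growth of reporter-expressing P. falciparum in infected red cells (2% hematocrit, 0.05% parasitemia final), exposed to compound two generations (96 h, 37 C, 5% CO2).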
Pf growth 48h – P. falciparum growth inhibition at 48 hours (one generation); P. falciparum luciferase growth in erythrocytes, 48 h; Potency, µM (titrated, usually from 28.7 µM), without a hit: at the top dose activity change, negative = inhibition, usual class: inhibitors; 310,000 tested, 5.9% active; AID 504832; also: potency is read from the fitted curve at half-maximal effect; % is scaled to controls: 0 for no effect and ±100 for the full control effect
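Luminescence readout; reporter = integrated firefly luciferase in P. falciparum. RBC culture at 2% hematocrit, 0.1% parasitemia final, 37 C/5% CO2; decreased signal taken as growth inhibition.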
Shiga inhibitor – blocks Shiga toxin action in Vero cells; inhibition, % at 38.7 µM; 290,000 tested, 9.2% active; Vero cells, Shiga toxin protein synthesis inhibition reporter; in the data active = inhibition mostly above about 28%, no sharp cut-off; inactive = mostly below about 43%; also: 0% is about no effect
The depositor's hits bear a star; i = inactive; ? = inconclusive; · = no result shown; ! = not active in a repeat; [ ] = dose if it differs, or a comment. Unless noted, calls follow the shape of the dose curve; as a rule, active = well fitted inhibition curve with a large enough effect; inconclusive = small, poorly fitted or top-dose-only effect, or another doubt; inactive = no such curve, though single readings can be large or run the other way.

SMILES | CHX counter | Pf growth 96h | Pf growth 48h | Shiga inhibitor
O=[N+]([O-])c1cc([As](=O)(O)c2ccc(O)c([N+](=O)[O-])c2)ccc1O | 4.6 | 2.94µM* | 4.65µM* | -7.6
Cc1ccc(SCC(CC(C)C)N2CCN(C)CCC2=O)cc1 (stereo not given) | 32.7* | · | · | 71.7*
Cc1occc1C(=O)NNC(=O)COc1ccc(Br)cc1Br | 14.4 | 34.3% | 11.5% | 50.0*
CC(C)Cn1c(-c2ccco2)nc2c(c(=O)c3ccccc3n2C)c1=O | 6.4 | 1.17µM* | 1.31µM* | 9.6
Cn1c(=O)n(C)c2cc(/C=C(/C#N)C(=O)NCc3ccco3)ccc21 | 0.5 | 14.3% | -6.1% | -9.1
COc1ccc(OCC(=O)Nc2ccc3c(c2)nc2n3CCSC2)cc1 | -2.6 | -28.8%[5.75 µM] | ? | 21.5
COc1ccc(-c2nnc(SCC(=O)Nc3ncc(C(F)(F)F)cc3Cl)n2CC(C)C)cc1 | 14.9* | 29.0% | -0.6% | -6.8
CN1c2ccc([N+](=O)[O-])cc2N(C)C1(C)c1ccccc1 (stereo not given) | -1.7 | i | 11.7µM* | -8.7
CC(C)(C)c1ccc(S(=O)(=O)NNC(=O)c2cc3ccccc3[nH]2)cc1 | 27.3* | 178.5% | 68.9% | 53.5*
Cc1ccc(-n2nc3ccc(N)cc3n2)cc1 | 27.8* | 22.3% | 57.9% | 94.5
COC(=O)c1cccc(C(=O)Nc2ccc(C)cc2Br)n1 | 38.2* | 177.9% | 57.1% | 64.9*
Cn1c(C(=O)NCCCN2CCN(c3ccccc3F)CC2)cc2c(=O)n(C)c3ccccc3c21 | -3.8 | 9.28µM* | · | -15.8
Cc1nc2c(c(C)nn2-c2ccccc2)c(C)c1CCC(=O)Nc1ccc(CN2CCCC2)cc1 | 0.7 | 2.08µM* | ? | -6.8
CCc1ccc(N2CC(C)Cn3c2nc2c3c(=O)[nH]c(=O)n2C)cc1 (stereo not given) | -4.4 | 2.94µM* | 7.38µM* | -6.7
O/N=C/c1ccc2ccccc2n1 | 49.6* | 105.9% | 150.9% | 106.5*
COC(=O)C1=C(c2ccccc2OCc2ccccc2)C[C@@H]2CC[C@H]1N2C(=O)NC1CCN(Cc2ccccc2)CC1 | · | ? | 13.1µM* | ·
CCO[C@H]1OC(C(=O)N2CCN(Cc3ccc4c(c3)OCO4)CC2)=C[C@@H](c2ccc3c(c2)OCO3)[C@@H]1CCCO | -1.4 | 13.1µM* | 5.86µM* | -3.0
CCOC(=O)c1cnn(C)c1NC(=O)c1ccc([N+](=O)[O-])cc1 | -1.8 | 19.2% | 13.2% | -3.0
COc1cc(/C=C2/C(=N)N3N=C(CC(=O)N4CCOCC4)SC3=NC2=O)ccc1OC(C)c1ccccc1 (stereo not given) | 9.6 | 0.3% | 4.8% | -1.0
CS(=O)(=O)N1CCN(c2ccccc2NC(=O)c2ccc(Cl)cc2)CC1 | -1.6 | -6.2% | -10.4% | -10.5
Cc1cc(NC(=O)C(C)SCC(=O)OCc2ccc([N+](=O)[O-])cc2)no1 (stereo not given) | · | 25.3% | ? | ·
Cc1ccccc1-n1c(-c2ccoc2)nc2ccccc2c1=O | 6.8 | 4.15µM* | -20.7% | 12.1
CCOC(=O)c1nnn(-c2nonc2N)c1COc1ccc(F)cc1 | -1.5 | · | · | -13.4
COC(=O)c1nc(N)sc1C | -2.2 | 11.1% | 6.7% | 21.8
NS(=O)(=O)c1ccc(N=Nc2c(O)ccc3ccccc23)cc1 | -2.4 | 33.6%[5.75 µM] | -11.1% | -12.2
SMILES | CHX counter | Pf growth 96h | Pf growth 48h | Shiga inhibitor
O=[N+]([O-])c1cccc(-c2nnc3ccccn23)c1 | -1.6 | ? | 45.5% | 9.5
C=CCn1c(=O)c2ccccc2n2c(SCC(=O)O)nnc12 | -8.1 | 18.9% | 25.5% | -13.0
CC(NCc1ccc(-c2ccccc2)cc1)C(O)c1ccccc1 (stereo not given) | -7.6 | 2.33µM* | 2.94µM* | -18.1
C[C@@]12CCC(=O)C=C1C=C[C@H]1[C@H]3CC[C@](O)(CCC(=O)O)[C@]3(C)CC[C@@H]12 | · | 6.42µM* | ? | ·
COC(=O)C1=C(c2ccccc2OCc2ccccc2)C[C@@H]2CC[C@H]1N2C(=O)NCc1ccccc1 | · | 4.15µM* | 10.4µM* | ·
Cc1ccccc1C(=O)N1CCN(c2ccc(NC(=S)NC(=O)c3cccs3)cc2)CC1 | 12.7 | -3.0% | 9.28µM* | -6.4
CNCCCc1ccccc1 | -3.4 | 162.0% | 14.5% | 22.8
CN1C(=O)SC(Nc2ccccc2C(=O)O)C1=O (stereo not given) | -2.0 | 1.31µM* | 5.6% | 1.2
Cc1nc2c(c(=O)c3ccccc3n2C)c(=O)n1C1CCCCCC1 | 4.3 | 38.4% | -4.3% | 20.9
O=C1C(Cl)=C(N2CCOCC2)C(=O)N1c1ccc(Br)cc1 | -2.6 | 11.7µM* | ? | -6.2
COc1ccc(NC(=S)N2CCC(C(=O)c3ccc(C)cc3)CC2)cc1 | 8.9* | 63.7% | ? | -1.2
c1cncc(Nc2nc(-c3cccs3)cs2)c1 | 63.1* | 2.94µM* | 2.5% | 102.9*
CCOC(=O)c1nn(-c2ccc(Cl)cc2)cc1O | 56.0* | 115.3% | 46.6% | 101.2*
COc1ccc2c(Cl)c(C(=O)N/N=C/c3ccc4c(c3)OCO4)sc2c1 | 5.8 | ? | 0.5% | 7.6
Cc1ccccc1N1C(=O)C(Cl)=C(N2CCOCC2)C1=O | 1.4 | 10.2% | -3.0% | -6.0
Cc1cccc(C(C)(C)C)c1OCCCCN1CCCC1 | -5.3 | 9.28µM* | · | -12.0
O=C(N/N=C/c1cn(-c2ccccc2)nc1-c1cccnc1)c1ccc(F)cc1 | 6.9 | ? | ? | 6.9
CCOC(=O)c1c(/N=C/N(C)C)sc(/C=N/Nc2ccccc2)c1-c1ccc(Cl)cc1 | -4.4 | 3.29µM* | 13.1µM* | -6.2
COc1ccc(S(=O)(=O)N/N=C(/C)c2ccncc2)cc1 | -3.3 | -14.6% | 7.5% | 11.1
Cc1c(C(=O)O)cccc1-n1c(C)cc(/C=N/NC(=O)c2cc3ccccc3o2)c1C | -1.3 | 14.7% | -19.5% | 10.1
CN1[C@@H]2CC[C@H]1CC(OC1c3ccccc3CCc3ccccc31)C2 (stereo not given in full) | · | ? | 4.65µM* | ·
NC(=O)C1(N2CCCCC2)CCN(C(=S)Nc2ccccc2)CC1 | -1.7 | 34.3% | 22.8% | -10.3
CCOC(=O)c1cccc(OCC(O)CNCCOc2ccccc2F)c1 (stereo not given) | -2.9 | 11.4% | 6.6% | -4.0
O=C(N/N=C1\CC(c2ccccc2)Oc2ccccc21)c1ccccn1 (stereo not given) | 15.4* | -43.1%[5.75 µM] | ? | 50.6*
NC(CSSCC(N)C(=O)O)C(=O)O (stereo not given) | -4.0 | 12.3% | -3.9% | 11.7
SMILES | CHX counter | Pf growth 96h | Pf growth 48h | Shiga inhibitor
O=C(COC(=O)c1ccccn1)NC(=O)c1ccccc1 | · | 20.2% | 20.3% | ·
Cc1ccc2oc(=O)c3cnn(CC(=O)NCCN4CCOCC4)c3c2c1 | -2.1 | 9.28µM* | 12.6% | -0.9
CCN(CC)c1nc2c(c(=O)[nH]c(=O)n2C)n1CCOc1ccccc1 | -2.6 | 0.657µM* | 0.0% | ·
COc1ccc(-c2cc(=Nc3cccc(C(=O)O)c3)c3cc(C)ccc3o2)cc1 | 58.6* | 319.2% | 373.5% | 98.2*
O=C(Nc1cccc(S(=O)(=O)NC2=NCCC2)c1)C1CC(=O)N(c2ccc3c(c2)OCCO3)C1 (stereo not given) | 11.0 | 0.7% | -27.7% | 17.0
CCN(CC)c1ccc(/C=C(\C#N)C(=O)NCc2ccco2)cc1 | 35.6* | ? | ? | 43.4*
COc1ccc(OC2CCN(S(=O)(=O)c3cccc(F)c3)CC2)cc1 | 36.5* | -8.8% | 12.5% | 81.2*
Cc1ccc(NC(=O)c2cc3cc(OC(F)(F)F)ccc3[nH]2)cc1 | 6.5 | ? | ? | 4.7
CC[n+]1c(/C=C/Nc2ccccc2)oc2ccc(OC)cc21 | 12.3 | 14.6% | ? | 41.5
Cn1c(SCC(=O)c2ccc(F)cc2)nnc1-c1ccccc1N | 46.9* | ? | 9.3% | 122.9*
